Shown are actives, neighbours in structure and some others; about 1.8% of the full set was active somewhere.
ERp5 block: blocks human ERp5 reductase activity on insulin; Q15084; ERp5 insulin aggregation, absorbance 650 nm, 90 min; inhibition, % at 9.99 µM; hit rate 0.05% among 350,000;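 active = mean replicate inhibition above about 25%, with every replicate also reaching it, limit read from the data, passing the limit was not always enough; inconclusive = only one of those two criteria met; inactive = neither criterion met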
ERAP1 inh: blocks human ERAP1 aminopeptidase activity; Q9NZ08; recombinant ERAP1, Leu-AMC fluorescence, 60 min; AID 652197; hit rate 0.15% among 340,000; inhibition, % at 10.7 µM;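 active = mean replicate inhibition of at least 30%, or all replicates individually reaching that 30% level; inactive = mean below 30% and not every replicate reaching it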
PDI inh: inhibitors of human protein disulfide isomerase; P07237; PDI insulin aggregation turbidity, A650, 90 min; inhibition, % at 10 µM; hit rate 0.052% among 350,000;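 active = mean inhibition across replicates of 30% or more, whatever share of single replicates reach that level; inconclusive = mean inhibition below 30% while every single replicate reaches 30%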
MLL AF4-AF9 inh: blocks AF4 peptide binding to human AF9. AlphaScreen, biotin-AF4 peptide binding to FLAG-AF9. inhibition, % at 10 µM. AID 651704. hit rate 0.47% among 350,000. P42568;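 active = every replicate reaching a set inhibition limit, whatever the replicate mean, cut at about 25% in these data; inconclusive = mean inhibition reaches that limit but some replicates miss it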
Target sequence (P42568 whole entry, looked up): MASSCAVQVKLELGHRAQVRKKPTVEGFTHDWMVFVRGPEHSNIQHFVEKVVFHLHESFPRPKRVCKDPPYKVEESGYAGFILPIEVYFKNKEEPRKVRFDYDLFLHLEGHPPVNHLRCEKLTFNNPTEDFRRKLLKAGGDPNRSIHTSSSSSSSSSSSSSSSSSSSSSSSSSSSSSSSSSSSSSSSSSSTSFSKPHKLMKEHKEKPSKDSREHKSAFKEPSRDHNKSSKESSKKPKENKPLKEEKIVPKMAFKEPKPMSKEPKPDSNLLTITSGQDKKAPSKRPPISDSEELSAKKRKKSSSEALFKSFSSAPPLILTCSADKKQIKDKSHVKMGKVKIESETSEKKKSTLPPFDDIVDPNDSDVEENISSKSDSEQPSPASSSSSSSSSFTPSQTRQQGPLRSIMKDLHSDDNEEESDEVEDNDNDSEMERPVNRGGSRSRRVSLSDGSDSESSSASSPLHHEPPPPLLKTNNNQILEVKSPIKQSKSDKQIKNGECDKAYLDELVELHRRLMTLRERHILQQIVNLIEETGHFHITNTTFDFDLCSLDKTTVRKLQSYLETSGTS
DENV2 CPE: protects cells from dengue virus 2 cytopathic effect; CPE inhibition, % at 9.99 µM; AID 651640; DENV2-infected cells, cytopathic effect rescue, plate reader; hit rate 1.7% among 350,000; in the data active = CPE inhibition above about 20%, passing the limit was not always enough; inconclusive = no clear call, values can overlap the other calls; tested in BHK-21 cells
Numbers stand for hits; i = inactive; ? = inconclusive; nt = no result given; ! = not confirmed by another sample.

SMILES | ERp5 block | ERAP1 inh | PDI inh | MLL AF4-AF9 inh | DENV2 CPE
C[C@H](CO)N1C[C@H](C)[C@H](CN(C)C(=O)c2ccccc2)OCCCC[C@H](C)Oc2ccc(NC(=O)Nc3ccc(C(F)(F)F)cc3)cc2C1=O | i | i | nt | i | 59
C[C@H]1CN([C@@H](C)CO)S(=O)(=O)c2ccc(/C=C/c3ccccc3)cc2O[C@H]1CN(C)C(=O)NC1CCCC1 | i | i | nt | i | ?
CC(C)c1ccc(Nc2ncc3c(n2)CCN(C(=O)Nc2ccc(F)c(Cl)c2)C3)cc1 | i | i | i | i | 20
NCCCC[C@@H]1NC(=O)c2cc([N+](=O)[O-])cc(F)c2NCCCC[C@@H](C(N)=O)NC(=O)[C@H](CCC(N)=O)NC1=O | i | nt | i | 27 | i
C[C@@H]1CCCCO[C@H](CN(C)C(=O)Nc2ccc(C(F)(F)F)cc2)[C@@H](C)CN([C@@H](C)CO)C(=O)c2cc(NC(=O)C3CCCCC3)ccc2O1 | i | i | nt | i | 21.8
C[C@@H]1CCCCO[C@H](CN(C)C(=O)Cc2ccccc2)[C@H](C)CN([C@@H](C)CO)C(=O)c2cc(NC(=O)CCCN(C)C)ccc2O1 | i | i | nt | i | i
COc1ccc(NC(=O)/C=C/c2cccc(Br)c2)cn1 | i | i | i | i | i
CCN1C(=O)C(CC(=O)Nc2ccc(OC)cc2)N(CCCN2CCN(c3ccc(OC)cc3)CC2)C1=S (configuration not stated) | i | i | i | 28 | nt
Cc1ccc(OCC(=O)Nc2ccc(S(=O)(=O)N(C)C3CCN(C)CC3)cc2)c(C)c1 | i | 89.8 | i | i | i
COCC#Cc1cnc2c(c1)C(=O)N([C@H](C)CO)C[C@@H](C)[C@@H](CN(C)C(=O)C1CCCCC1)O2 | i | i | nt | i | i
COc1ccc2c3c([nH]c2c1)[C@@H](CO)N(C(C)=O)CC31CCN(Cc2cc(-c3ccccc3)on2)CC1 | i | i | nt | 36 | i
C[C@H](CO)N1C[C@H](C)[C@H](CN(C)C)Oc2ccc(NS(=O)(=O)c3ccc(F)cc3)cc2C1=O | i | i | nt | i | 28.6
COc1ccccc1CNC(=O)C[C@H]1CC[C@H]2[C@@H](COC[C@H](O)CN2Cc2cccc(-c3ccncc3)c2)O1 | nt | nt | nt | nt | i
CCc1ccc(Nc2n[n+](-c3ccccc3)c(-c3ccc(C(=O)O)cc3)s2)cc1 | i | i | i | i | 23
O=C(NCC(c1cccs1)N1CCOCC1)C1CCN(S(=O)(=O)c2ccccc2C(F)(F)F)CC1 (configuration not stated) | i | i | i | i | 61.5
CCCC(=O)N1C[C@H]2[C@@H](c3ccccc31)[C@@H](CO)N2C(=O)Nc1ccc(F)cc1 | i | i | nt | i | 28
CCC(=O)N(C)C[C@@H]1Oc2cc(-c3cncnc3)ccc2S(=O)(=O)N([C@H](C)CO)C[C@@H]1C | i | i | nt | i | i
Brc1ccc(OCc2nnc(SCC3CCCCC3)o2)cc1 | i | i | i | i | 29
CN1CCN(CCCN2c3ccccc3Sc3ccc(C(F)(F)F)cc32)CC1 | i | i | i | 27! | i
COc1ccc(NC(=O)N(C)C[C@H]2Oc3c(NC(=O)CCCCCC(=O)Nc4ccccc4N)cccc3C(=O)N([C@@H](C)CO)C[C@H]2C)cc1 | i | i | nt | i | 34
COc1ccc(CN(C)C[C@H]2Oc3ccc(NC(=O)C4CC4)cc3CC(=O)N([C@H](C)CO)C[C@@H]2C)cc1 | i | i | nt | i | 79
COc1ccccc1-c1ccc([C@@H]2[C@H](CO)N(C(C)=O)C23CN(C(C)=O)C3)cc1 | i | i | nt | i | 28
C[C@@H]1CN([C@@H](C)CO)C(=O)c2cc(-c3cccc(C#N)c3)cnc2O[C@H]1CN(C)Cc1cncnc1 | 84 | i | nt | i | i
O=C(N[C@@H]1CC[C@@H](CC(=O)N2CCN(c3ccccc3)CC2)O[C@H]1CO)c1ccncc1 | i | i | nt | i | 31
C[C@@H]1CCCCO[C@@H](CN(C)C(=O)Nc2cccc3ccccc23)[C@@H](C)CN([C@@H](C)CO)C(=O)c2cc(NC(=O)Nc3ccc(C(F)(F)F)cc3)ccc2O1 | i | i | nt | i | 26.5
SMILES | ERp5 block | ERAP1 inh | PDI inh | MLL AF4-AF9 inh | DENV2 CPE
C[C@H]1CCCCO[C@H](CN(C)C(=O)Nc2ccc(F)cc2)[C@@H](C)CN([C@@H](C)CO)C(=O)c2cc(NS(=O)(=O)c3cn(C)cn3)ccc2O1 | i | i | nt | i | i
Cc1noc(C)c1NC(=O)Nc1ccc2c(c1)CC(=O)N([C@H](C)CO)C[C@H](C)[C@@H](CN(C)Cc1ccc(Oc3ccccc3)cc1)O2 | nt | nt | nt | nt | i
C[C@H](CO)N1C[C@H](C)[C@@H](CN(C)Cc2ccc(C(=O)O)cc2)Oc2ccc(NS(=O)(=O)c3cccs3)cc2CC1=O | 43 | i | nt | i | i
O=C(C[C@@H]1C=C[C@H](NS(=O)(=O)c2cccc(F)c2)[C@@H](CO)O1)N1CCCCC1 | i | i | nt | i | i
COc1ccc(S(=O)(=O)N(C)C[C@H]2Oc3ccc(N(C)C)cc3C(=O)N([C@H](C)CO)C[C@H]2C)cc1 | i | i | nt | i | i
O=C1CCc2cc(S(=O)(=O)NCCc3ccc(Cl)cc3)cc3c2N1CC3 | i | i | i | i | 97
Cc1noc(C)c1S(=O)(=O)Nc1ccc2c(c1)C(=O)N([C@H](C)CO)C[C@H](C)[C@H](CN(C)Cc1ccc3c(c1)OCO3)OCCCC[C@H](C)O2 | i | i | nt | i | i
CN1c2ccc(C#Cc3cccnc3)cc2[C@H]2[C@H](CCN2C(=O)C2CCCCC2)[C@H]1CO | i | i | nt | i | i
COc1ccc(-c2ccc3c(c2)O[C@@H](CN(C)Cc2ccccc2C(=O)O)[C@@H](C)CN([C@H](C)CO)S3(=O)=O)cc1 | i | i | nt | i | i
NC(=O)c1ccc(-c2ccccc2F)cc1 | i | nt | i | i | i
Oc1cccc(Nc2ccccc2)c1 | i | i | nt | nt | 28
N#C[C@@H]1[C@@H](c2ccc(C3=CCCCC3)cc2)[C@H](CO)N1C(=O)C1CCOCC1 | i | i | nt | i | i
Cc1noc(C)c1NC(=O)Nc1ccc2c(c1)C(=O)N([C@@H](C)CO)C[C@@H](C)[C@@H](CN(C)C(=O)Nc1ccccc1)OCCCC[C@@H](C)O2 | i | i | nt | i | 21.8
CN1OC[C@@H]2CN(C(=O)CCc3ccccc3)[C@H](c3cccc(N4CCOCC4)c3)C[C@@H]21 | i | i | i | i | i
C[C@H]1CCCCO[C@@H](CN(C)C)[C@@H](C)CN([C@@H](C)CO)C(=O)c2cc(NC(=O)c3ccncc3)ccc2O1 | i | i | nt | i | i
C#Cc1ccc([C@H]2C=C(C(=O)Nc3ccccc3)O[C@@H](OCCCCO)C2)cc1 | i | i | nt | i | i
C[C@H]1CN([C@@H](C)CO)C(=O)c2cccc(NC(=O)Nc3ccccc3)c2O[C@@H]1CN(C)Cc1ccc(C(F)(F)F)cc1 | i | i | nt | i | i
COc1ccc(S(=O)(=O)Nc2ccc3c(c2)CC(=O)N([C@H](C)CO)C[C@@H](C)[C@@H](CN(C)Cc2ccc4c(c2)OCO4)O3)cc1 | i | i | nt | i | i
COCC(=O)Nc1ccc2c(c1)C(=O)N(C)C[C@H](OC)[C@@H](C)CN(C(=O)Cc1ccccn1)[C@H](C)CO2 | i | i | nt | i | i
C/C=C/c1ccc(C2[C@H]3CNC[C@@H]2N3S(=O)(=O)c2ccccc2OC)cc1 (some centres not stated) | i | i | nt | i | i
O=C(CCCN1C(=O)/C(=C/c2ccco2)SC1=S)Nc1cccc(C(=O)O)c1 | i | 32 | i | i | i
COc1ccc(CNC(=O)C2CCCN2S(=O)(=O)c2ccc(C)cc2)cc1 (configuration not stated) | nt | nt | i | nt | nt
O=C(NCC1CC1)[C@@H]1N[C@@H]2c3ccc(-c4ccccc4F)c(=O)n3C[C@@H]2[C@H]1CO | i | i | nt | i | i
